Screening data: PubChem BioAssay, National Center for Advancing Translational Sciences (NCATS)
Sampled rows, rich in hits. Any-hit rate of the full collection: about 11%.
FLuc inh – blocks Photinus pyralis firefly luciferase activity; AID 411; Potency, µM (top dose mostly 57.1 µM), for the others: at the top dose activity change, negative = inhibition, actives largely listed as inhibitors; P08659; purified firefly luciferase, luminescence, 8 min; 72,000 compounds, 2.2% hits; further: nearly all actives have a fitted effect of over 40% in size
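Titration-based qHTS; buffer 50 mM imidazole pH 7.2, 50 mM KCl, 7 mM MgCl2, 10 uM ATP, 0.01% Tween 20, 0.05% BSA; luciferase/luciferin detector mix added after compound; 8 min, ambient; luminescence.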
HADH2 inh – inhibitors of human HADH2 dehydrogenase | recombinant HADH2, NADH fluorescence, beta-hydroxybutyryl-CoA | Potency, µM (doses to about 57.1 µM), for inactives: at the top dose activity change, negative = inhibition, most hits filed as inhibitors | 73,000 compounds, 3.4% hits; further: nearly all actives have a fitted effect of over 60% in size
Target sequence (Q99714 whole entry, looked up, one chain of several): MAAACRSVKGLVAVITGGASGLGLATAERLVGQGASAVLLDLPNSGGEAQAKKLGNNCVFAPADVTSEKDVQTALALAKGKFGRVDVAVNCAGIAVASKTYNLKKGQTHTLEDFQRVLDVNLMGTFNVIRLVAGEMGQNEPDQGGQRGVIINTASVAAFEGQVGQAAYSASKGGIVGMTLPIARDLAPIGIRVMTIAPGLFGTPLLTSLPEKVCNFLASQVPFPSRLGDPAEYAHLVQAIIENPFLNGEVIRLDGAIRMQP
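NADH fluorescence (ex 360/em 450 nm) read every 30 s for 4 min; activity taken as last-minus-first time point difference. Enzyme 20 nM, NAD+ 1 mM, beta-hydroxybutyryl-CoA 90 uM, pH 9.0 Tris buffer.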
ERK AVP inh – blocks ERK signaling stimulated by vasopressin. 72,000 compounds, 0.99% hits. AID 995. HEK293-V1b, vasopressin-stimulated pERK AlphaScreen. Potency, µM (doses to about 57.5 µM), inactives show top-dose activity, negative = inhibition, most hits filed as inhibitors; further: nearly all actives have a fitted effect of over 55% in size
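Overnight-seeded V1b-HEK293 cells in 1% FBS got compound, then vasopressin (25 nM final, 5 min, 37C), then lysis buffer. AlphaScreen detection of phospho-ERK; activity normalized to basal and full-stimulation controls.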
Bst PK mod – modulators of Bacillus stearothermophilus pyruvate kinase; purified pyruvate kinase, luminescence ATP production; ribose 5-phosphate activator present at AC10; Potency, µM; 51,000 compounds, 1.2% hits; in the data active means potency below about 11 µM; inconclusive means mostly about 12 µM to 25 µM;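 the screen sought inhibitors and activators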;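 further: scaled between full activation by ribose 5 phosphate and full inhibition by luteolin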
HSD17B inh – HSD17B dehydrogenase inhibition; Q99714; AID 893; recombinant HSD17B10, NADH fluorescence kinetic; Potency, µM (highest dose often 57.1 µM), for inactives: at the highest dose activity change, negative = inhibition, usual class: inhibitors; 75,000 compounds, 7.6% hits;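 further: the protocol describes HADH2 (HSD17B10) and not the HSD17B4 of the title; nearly all actives have a fitted effect of over 70% in size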
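Activity followed as NADH fluorescence increase (ex 360, em 450 nm) every 30 seconds for 4 min, using final 90 uM beta-hydroxybutyryl CoA and 1 mM NAD+. Recombinant His-tagged enzyme, 20 nM, pH 9.0 Tris buffer, 15 min compound preincubation.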
15-hLO inh – 15-hLO (ALOX15) enzyme inhibition; 74,000 compounds, 1.4% hits; purified 15hLO-1, xylenol orange hydroperoxide absorbance; Potency, µM (doses to about 57.1 µM), without a hit: at the top dose activity change, negative = inhibition, actives largely listed as inhibitors; AID 887; further: nearly all actives have a fitted effect of over 55% in size
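Quantitative HTS in 25 mM Hepes pH 7.5 containing 0.01% Triton X-100: human 15hLO-1 at 40 nM, arachidonic acid at 50 uM, 6 min turnover. Product quantified via ferrous oxidation/xylenol orange, 573:405 nm absorbance ratio.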
* marks the source's active call; other numbers are inactive results; i = inactive; ? = inconclusive; . = not tested or not shown; ! = repeats disagree; [ ] = dose if it differs, or a comment. Unless noted, the call rests on the fitted dose curve; in most records, active means well fitted curve in the direction sought with a large enough effect; inconclusive means small, poorly fitted or top-dose-only effect, or another doubt; inactive means no such curve, though single readings can be large; an effect the other way counts as inactive or inconclusive. Unless noted, on the % scale 0 is the no-effect control and ±100 the full control effect; potency means the concentration at half of the fitted maximal effect.

SMILES | FLuc inh | HADH2 inh | ERK AVP inh | Bst PK mod | HSD17B inh | 15-hLO inh
O=C1c2ccccc2[C@@H]([C@@H]2c3ccccc3C(=O)c3cc(Br)ccc32)c2ccc(Br)cc21 | 1%[11.4 µM] | 4%[11.4 µM] | ? | . | 1%[11.4 µM] | -18%[11.4 µM]
C[C@@H](N1CCOCC1)[C@@](O)(c1ccccc1)c1ccccn1 | 4%[11.4 µM] | 0%[11.4 µM] | 10%[11.5 µM] | . | -5%[11.4 µM] | 10%[11.4 µM]
O=S(=O)(c1ccccc1)N1CCC2(CCCN(Cc3nccs3)C2)CC1 | -1%[11.4 µM] | 4% | -1% | . | -1% | 6%
NC1(C(=O)O)CC(C(=O)O)C1 (configuration not stated) | -2% | 9% | 15% | . | 0% | 20µM*!
Cc1cccc(NS(=O)(=O)c2cc(C(=O)O)ccc2Cl)c1 | . | -6% | . | . | 7% | 1%
COc1ccc(CCNC(=O)CN2CCN(c3cccc(Cl)c3)CC2)cc1OC | 3% | 12% | 20µM* | >57 | -8% | -6%
COc1ccc(Oc2ncc3nc(-c4ccc(OC)cc4)c(=O)n(Cc4cccs4)c3n2)cc1 | 0%[11.4 µM] | 7% | -5% | . | 20µM* | 5%
COc1ccccc1-c1cc(C(=O)Nc2ccc(F)cc2F)no1 | 1% | ? | -5% | >57 | 32µM* | 0%
COc1ccc(-c2nn(C)c(=O)c3ccccc23)cc1CNS(C)(=O)=O | 2% | 8% | -22% | >57 | 0% | 2%
O=C(O)CCN1C(=O)c2ccccc2C1=O | 1% | 8% | 14% | >57 | -1% | -2%
CCOC(=O)OCC1OC(C#Cc2ccccc2)C=CC1Oc1cccc(N(C)C)c1 (configuration not stated) | . | -20%[11.4 µM] | 24%[11.5 µM] | . | -13%[11.4 µM] | -22%[11.4 µM]
CNC(=O)[C@@H]1O[C@@H](n2cnc3c(N)ncnc32)[C@@H](O)[C@H]1O | 0% | 12% | -4% | . | -3% | -4%
COCCN(CCOC)c1nc(C)nc2c1nc(-c1ccccc1)n2CCN(C)C | . | ? | -16% | . | 32µM* | 25µM*
CCCSC1=N/C(=C\C=C\c2ccco2)C(=O)S1 | -3% | 5µM* | -29% | . | 0.79µM* | 2.5µM*
N#CC1=C(N)OC2=C(C(=O)CCC2)C12CCN(C(=O)OCc1ccccc1)CC2 | 0% | 16% | 16% | >57 | ? | 25µM*
O=C(Nc1ccccc1)Nc1nncs1 | -2% | 22% | -12% | >57 | 3% | 2%
O=C(O)c1ccc(C(=O)Nc2cccc3ccccc23)c(C(=O)O)c1 | 3%[11.4 µM] | 8%[11.4 µM] | -8%[11.5 µM] | . | 3.2µM* | 3%[11.4 µM]
COc1ccc(NC(=O)N2CCCC3(CCN(C(=O)c4ccc(OC)cc4)CC3)C2)cc1 | -1%[11.4 µM] | 4% | -10% | . | -7% | 4%
CCN(CC)CCCC(C)n1c(-c2ccccc2)nc2c(N(CCOC)CCOC)nc(C)nc21 (configuration not stated) | . | -12% | 13% | . | 32µM* | -21%
c1ccc2c(c1)ccc1ccccc12 | . | -2% | 16% | . | ? | -5%
CC(=O)c1cccc(NC(=O)Nc2ccc(C(=O)N3CCOCC3)cc2)c1 | 13µM* | 3% | -1% | . | 2% | -3%
Cc1cc(=O)c2c(O)c(O)ccc2o1 | 0% | ? | 23% | >57 | 16µM* | ?
CC(=O)OC[C@@H]1O[C@@H](O/N=C2/C[C@@H](O)[C@@H](O)[C@@H]3[C@@H]4C(=O)N(Cc5ccccc5)C(=O)[C@H]4CC[C@@H]23)[C@H](OC(C)=O)[C@H](OC(C)=O)[C@@H]1OC(C)=O | 1%[11.4 µM] | -7%[11.4 µM] | 7%[11.5 µM] | . | -2%[11.4 µM] | 2%[11.4 µM]
CN(CCc1ccc(Cl)c(Cl)c1)C[C@@H](O)COc1ccc(NS(C)(=O)=O)cc1 | -1% | 2% | 38% | . | -6% | -2%[25.6 µM]
O=C1O[C@@H]([C@H](O)[C@H](O)[C@H](O)CO)[C@@H](O)[C@@H]1O | 0%[11.4 µM] | 0%[11.4 µM] | -17%[11.5 µM] | . | 3%[11.4 µM] | 3%[11.4 µM]
SMILES | FLuc inh | HADH2 inh | ERK AVP inh | Bst PK mod | HSD17B inh | 15-hLO inh
COc1ccc(COC(=O)N/N=C2/C[C@@H](O)[C@@H](O)[C@@H]3[C@H]4C(=O)N(c5ccc(F)cc5F)C(=O)[C@@H]4CC[C@@H]23)cc1 | -1%[11.4 µM] | 6%[11.4 µM] | 7%[11.5 µM] | . | 2%[11.4 µM] | 2%[11.4 µM]
COc1ccc(/C=N/n2c(=O)[nH]c3c([nH]c4ccc(C)cc43)c2=O)cc1CN1CCOCC1 | -1% | ? | -3% | . | 32µM* | -20%
C[C@@H](SCc1ccccc1)C(=O)O | 1%[11.4 µM] | 5%[11.4 µM] | 0%[11.5 µM] | . | -1%[11.4 µM] | 4%[11.4 µM]
CC(=O)c1cccc(NC(=O)c2cnn3ccccc23)c1 | 13µM* | 1% | 1% | . | -2% | -7%
COC(=O)c1cccc(Nc2cc(C)nc(-c3ccccc3O)n2)c1 | -2%[25.5 µM] | . | . | >26 | . | .
Cc1ccc(S(=O)(=O)N[C@H]2COC(=O)[C@H](C)COC(=O)[C@H](C)NC(=O)C/C=C\[C@H]2C)cc1 | 0%[11.4 µM] | -10%[11.4 µM] | 0%[11.5 µM] | . | 3%[11.4 µM] | -6%[11.4 µM]
Cc1c(C(=O)Nc2ccncc2)oc2ccccc12 | -10% | 0% | ? | >57 | -1% | 8%
CCCN1Cc2cccc(C(=O)Nc3ccc4c(c3)OCCO4)c2C1=O | 13µM* | 3% | ? | . | -13% | -10%
CC(C)CCCC(C)C1CCC2C3CC(O)[C@@]4(O)CC(O)CC[C@@]4(C)C3CC[C@@]12C (some centres not stated) | . | . | -7% | . | -4% | -4%
CC(C)Oc1ccccc1C1CC(=O)Nc2cc3c(cc21)OCCO3 (configuration not stated) | 0% | -27% | 16µM* | >57 | -11% | ?
COc1ccc(-c2ccc(-c3nnc(-c4cc(OC)ccc4OC)o3)cc2)cc1 | 0% | 7.9µM* | -9% | >57 | 3.2µM* | -2%
FC(F)(F)c1ccccc1-c1ccc2ncnc(N3CCOCC3)c2c1 | 2%[2.29 µM] | 11% | ? | . | ? | ?
CCCOc1ccc(N2C(=O)CC(N3CCN(c4ccccc4OC)CC3)C2=O)cc1 (configuration not stated) | 1% | -1% | 0% | . | -9% | ?
C[C@@H]1C(=O)N(C)C(=O)c2nc[nH]c21 | -2% | 7% | 12% | . | 3% | 4%
CCCc1cc(C(=O)Nc2sc3c(c2C#N)CCC3)no1 | 0% | 16µM* | -16% | . | ? | -6%
Cn1nc(-c2ccc(C(=O)NCC3CCCO3)cc2)c2ccccc2c1=O (configuration not stated) | -1% | -14% | -29% | >57 | 4% | 8%
O=C1CCC(c2ccccc2)=NN1c1nc2ccccc2s1 | -4%[11.4 µM] | 11%[11.4 µM] | 11%[11.5 µM] | . | 4%[11.4 µM] | 6%[11.4 µM]
Cc1nc2oc3c(NCc4ccccn4)ncnc3c2c2c1COC(C)(C)C2 | 2% | ? | 25µM* | >57 | 32µM* | 13%
CC(C)Cn1cc(C(=O)N2CCOCC2)c2c3ccccc3n(C)c2c1=O | 0% | ? | -13% | >57 | 25µM* | -2%
Cc1cc(OCCCn2ccnc2)cc(C)c1Cl | -1% | 6%[11.4 µM] | 25µM* | . | ? | 17%[11.4 µM]
